Outcome and AC50 data for 4 compounds are collected here from PubChem BioAssay (EPA / NIEHS).

The structures appear in SMILES notation. The source made the active and inactive calls. Rule for the calls: active = hit-call score of the fitted dose curve at least 0.9, where 1 is the maximum; inactive = score below 0.9.

What all share (settings): mRNA level, 48 h; actives raise or lower the signal
Read-out in test [1]: Potassium channel subfamily K member 1 (KCNK1), KCNK1 (gene 3775)
The test is described as follows: LTEA_HepaRG_KCNK1: Life Technologies and Expression Analysis (LTEA) Assay for Potassium channel subfamily K member 1 (KCNK1) using HepaRG (AID 2283511). An outline of the steps:
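Gain or loss of KCNK1 mRNA is the read-out, quantified by qRT-PCR against three housekeeping genes after 48 h chemical treatment of human HepaRG liver cells. Concentrations ran from 100 uM downward in half-log steps, vehicle 0.5% DMSO.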

Read-out in test [2]: Keratin 19 (KRT19), KRT19 (gene 3880)
The test is described as follows: LTEA_HepaRG_KRT19: Life Technologies and Expression Analysis (LTEA) Assay for Keratin 19 (KRT19) using HepaRG (AID 2283512). Summed up: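 KRT19 transcript levels, measured by Fluidigm qRT-PCR against three housekeeping genes, are fitted for gain or loss of signal relative to DMSO. Human HepaRG cells receive test chemicals (top 100 uM, half-log steps, 0.5% DMSO) for 48 hours.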

Read-out in test [3]: JUN Transcription Factor, JUN (gene 3725)
The test is described as follows: LTEA_HepaRG_JUN: Life Technologies and Expression Analysis (LTEA) Assay for JUN Transcription Factor using HepaRG (AID 2283513). Summed up: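 Cells plated 48 h, medium switched to serum-free induction medium, then dosed 48 h (100 uM top, half-log dilutions, 0.5% DMSO). RNA isolated; JUN measured by qRT-PCR against three housekeeping genes; gain or loss fitted relative to DMSO.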

Read-out in test [4]: Lipase C (LIPC), LIPC (gene 3990)
The test can be described thus: LTEA_HepaRG_LIPC: Life Technologies and Expression Analysis (LTEA) Assay for Lipase C (LIPC) using HepaRG (AID 2283514). An outline of the steps:
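Read-out is LIPC transcript level by TaqMan qRT-PCR, normalized to three housekeeping genes, after 48 h chemical treatment of human HepaRG liver cells. Curves span eight concentrations topping at 100 uM; activity in either direction scored relative to 0.5% DMSO.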

Read-out in test [5]: Lipoprotein lipase (LPL), LPL (gene 4023)
The test is described as follows: LTEA_HepaRG_LPL: Life Technologies and Expression Analysis (LTEA) Assay for Lipoprotein lipase (LPL) using HepaRG (AID 2283515). An outline of the steps: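 Read-out is LPL transcript level by qRT-PCR, normalized to three housekeeping genes and fitted bidirectionally against the DMSO control. Human HepaRG cells received chemicals for 48 h at up to 100 uM.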

Read-out in test [6]: MicroRNA 122 (MIR122), gene 406906
The test is described as follows: LTEA_HepaRG_MIR122: Life Technologies and Expression Analysis (LTEA) Assay for MicroRNA 122 (MIR122) using HepaRG (AID 2283516). Note: the transcript read is the microRNA miR-122. Summed up:
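HepaRG plated 48 h, switched to serum-free induction medium, then treated in duplicate for 48 h (100 uM top, half-log steps, 0.5% DMSO vehicle). RNA isolated, qRT-PCR performed, concentration-response fitted both directions relative to DMSO.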

Read-out in test [7]: matrix metalloproteinase-10 (MMP10), MMP10 (gene 4319)
The test is described as follows: LTEA_HepaRG_MMP10: Life Technologies and Expression Analysis (LTEA) Assay for matrix metalloproteinase-10 (MMP10) using HepaRG (AID 2283517). An outline of the steps: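 Gain or loss of MMP10 mRNA is fitted relative to the 0.5% DMSO vehicle. The human hepatic line HepaRG receives a 48-hour serum-free exposure, in duplicate, with a maximum concentration of 100 uM.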

Read-out in test [8]: MYC, MYC (gene 4609)
The test can be described thus: LTEA_HepaRG_MYC: Life Technologies and Expression Analysis (LTEA) Assay for MYC using HepaRG (AID 2283518). An outline of the steps:
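HepaRG, ~100,000 cells/well, collagen I; 48 h plating; serum-free induction medium; 48 h dosing, duplicate, 100 uM top, half-log, 0.5% DMSO; total RNA → qRT-PCR MYC; gain/loss fit vs DMSO.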

Read-out in test [9]: matrix metalloproteinase-3 (MMP3), MMP3 (gene 4314)
The test can be described thus: LTEA_HepaRG_MMP3: Life Technologies and Expression Analysis (LTEA) Assay for matrix metalloproteinase-3 (MMP3) using HepaRG (AID 2283519). Summed up: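 HepaRG, human; 48 h dosing, 8 conc. (max 100 uM, half-log), duplicate, 0.5% DMSO. Readout: MMP3 transcript by Fluidigm TaqMan qRT-PCR, ACTB/GAPDH/POLR2A-normalised. Gain or loss fitted vs DMSO.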

Read-out in test [10]: Paternally Expressed 10 (PEG10), PEG10 (gene 23089)
The test can be described thus: LTEA_HepaRG_PEG10: Life Technologies and Expression Analysis (LTEA) Assay for Paternally Expressed 10 (PEG10) using HepaRG (AID 2283520). Summed up: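 HepaRG, 48 h post-plating → serum-free induction medium → 48 h chemical exposure (duplicate, 8-pt, max 100 uM, half-log, 0.5% DMSO) → lysis in RLT → TaqMan qRT-PCR for PEG10, ACTB/GAPDH/POLR2A normalisation.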

Read-out in test [11]: Nuclear factor NF-kappa-B p105 subunit (Homo sapiens) (UniProt P19838)
The test can be described thus: LTEA_HepaRG_NFKB1: Life Technologies and Expression Analysis (LTEA) Assay for Nuclear Factor Kappa B Subunit 1 (NFKB1) using HepaRG (AID 2283521). An outline of the steps: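 Differentiated human HepaRG cells were exposed for 48 h in serum-free induction medium to eight concentrations (top 100 uM, half-log steps, 0.5% DMSO), in duplicate. NFKB1 mRNA was measured by TaqMan qRT-PCR, normalized to ACTB/GAPDH/POLR2A, and fitted bidirectionally against DMSO.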

Read-out in test [12]: Protein phosphatase 2A (PPP2R4), PTPA (gene 5524)
The test is described as follows: LTEA_HepaRG_PPP2R4: Life Technologies and Expression Analysis (LTEA) Assay for Protein phosphatase 2A (PPP2R4) using HepaRG (AID 2283522). Summed up: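 Readout is PPP2R4 transcript level by microfluidic qRT-PCR after 48 h chemical treatment of human HepaRG liver cells. Concentrations spanned 100 uM downward in half-log steps; gain or loss of signal was fitted relative to DMSO.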

Read-out in test [13]: Phosphatase and tensin (PTEN), PTEN (gene 5728)
The test is described as follows: LTEA_HepaRG_PTEN: Life Technologies and Expression Analysis (LTEA) Assay for Phosphatase and tensin (PTEN) using HepaRG (AID 2283523). Summed up:
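Read-out is PTEN transcript level by multiplexed TaqMan qRT-PCR after 48 h chemical treatment of human HepaRG cultures in serum-free induction medium. Concentrations spanned 100 uM downward in half-log steps, 0.5% DMSO throughout; activity fitted in both directions against vehicle.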

Read-out in test [14]: solute carrier (SLC22A1), SLC22A1 (gene 6580)
The test is described as follows: LTEA_HepaRG_SLC22A1: Life Technologies and Expression Analysis (LTEA) Assay for solute carrier (SLC22A1) using HepaRG (AID 2283524). Summed up:
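HepaRG (human liver line), 48 h dosing in serum-free induction medium; 8 conc., half-log down from 100 uM, 0.5% DMSO vehicle, duplicates. Endpoint: SLC22A1 mRNA, qRT-PCR, housekeeping-normalized; gain/loss fit vs DMSO.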

Read-out in test [15]: Pyruvate Dehydrogenase Kinase 4 (PDK4), PDK4 (gene 5166)
The test can be described thus: LTEA_HepaRG_PDK4: Life Technologies and Expression Analysis (LTEA) Assay for Pyruvate Dehydrogenase Kinase 4 (PDK4) using HepaRG (AID 2283525). An outline of the steps: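 In this multiplexed human HepaRG expression assay, cells are treated 48 h with test chemicals across an eight-point range starting at 100 uM. PDK4 mRNA changes, normalized to ACTB/GAPDH/POLR2A, are fitted in both directions relative to vehicle.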

Read-out in test [16]: NAD(P)H dehydrogenase [quinone] 1 (NQO1), NQO1 (gene 1728)
The test is described as follows: LTEA_HepaRG_NQO1: Life Technologies and Expression Analysis (LTEA) Assay for NAD(P)H dehydrogenase [quinone] 1 (NQO1) using HepaRG (AID 2283526). An outline of the steps: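 HepaRG, 48 h post-plating → serum-free induction medium → test chemical 48 h (duplicate, 100 uM top, half-log x8, 0.5% DMSO) → RNA isolation → qRT-PCR, ACTB/GAPDH/POLR2A normalization; bidirectional curve fit vs DMSO baseline.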

Read-out in test [17]: Nuclear factor erythroid 2-related factor 2 (Homo sapiens) (UniProt Q16236)
The test can be described thus: LTEA_HepaRG_NFE2L2: Life Technologies and Expression Analysis (LTEA) Assay for Nuclear factor erythroid 2-related factor 2 (NFE2L2) Transcription Factor using HepaRG (AID 2283527).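 Note: TaqMan qRT-PCR transcript level normalised to ACTB GAPDH and POLR2A housekeeping genes.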 An outline of the steps: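 Transcript level of NFE2L2 is the read-out, measured by microfluidic TaqMan qRT-PCR and normalized to three housekeeping genes. Human HepaRG cultures received test chemical for 48 h at up to 100 uM in half-log steps. Gain or loss of signal is fitted relative to 0.5% DMSO.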

Read-out in test [18]: succinate dehydrogenase complex iron sulfur subunit B (SDHB), SDHB (gene 6390)
The test is described as follows: LTEA_HepaRG_SDHB: Life Technologies and Expression Analysis (LTEA) Assay for succinate dehydrogenase complex iron sulfur subunit B (SDHB) using HepaRG (AID 2283528). Summed up: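 HepaRG, 48 h exposure, 8-pt half-log series from 100 uM in 0.5% DMSO, duplicates. Readout: SDHB mRNA by Fluidigm qRT-PCR vs housekeeping genes; bidirectional fit relative to DMSO.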

Read-out in test [19]: Signal transducer and activator of transcription 3 (Homo sapiens) (UniProt P40763)
The test is described as follows: LTEA_HepaRG_STAT3: Life Technologies and Expression Analysis (LTEA) Assay for Signal transducer and activator of transcription (STAT3) using HepaRG (AID 2283529). An outline of the steps: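 Read-out is STAT3 mRNA level by qRT-PCR, normalized to three housekeeping genes, in human HepaRG liver cells treated for 48 h. Concentrations ran from 100 uM downward in half-log steps; curves were fitted for gain or loss relative to 0.5% DMSO.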

Signal transducer and activator of transcription 3 (Homo sapiens), sequence (P40763 whole entry, looked up): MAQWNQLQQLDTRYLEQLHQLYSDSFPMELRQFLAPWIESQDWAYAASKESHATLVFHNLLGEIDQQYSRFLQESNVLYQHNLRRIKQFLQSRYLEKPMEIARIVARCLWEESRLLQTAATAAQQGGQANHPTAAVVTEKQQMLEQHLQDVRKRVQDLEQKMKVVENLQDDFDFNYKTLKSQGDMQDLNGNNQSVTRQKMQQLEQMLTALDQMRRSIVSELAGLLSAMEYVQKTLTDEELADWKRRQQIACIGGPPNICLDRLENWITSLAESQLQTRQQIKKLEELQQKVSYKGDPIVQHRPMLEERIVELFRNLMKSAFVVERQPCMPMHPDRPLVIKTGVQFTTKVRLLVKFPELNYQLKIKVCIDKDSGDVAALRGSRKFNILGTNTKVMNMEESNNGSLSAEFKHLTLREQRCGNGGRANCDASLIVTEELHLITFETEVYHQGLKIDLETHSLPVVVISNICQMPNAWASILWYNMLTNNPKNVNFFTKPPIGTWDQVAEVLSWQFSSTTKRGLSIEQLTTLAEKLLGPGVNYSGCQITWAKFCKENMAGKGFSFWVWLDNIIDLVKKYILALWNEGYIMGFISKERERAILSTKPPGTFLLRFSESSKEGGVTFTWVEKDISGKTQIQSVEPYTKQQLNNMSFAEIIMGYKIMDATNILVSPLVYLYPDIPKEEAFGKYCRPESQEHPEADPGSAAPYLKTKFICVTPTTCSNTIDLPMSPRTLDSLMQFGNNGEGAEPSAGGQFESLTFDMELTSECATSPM
Nuclear factor erythroid 2-related factor 2 (Homo sapiens), sequence (Q16236 whole entry, looked up): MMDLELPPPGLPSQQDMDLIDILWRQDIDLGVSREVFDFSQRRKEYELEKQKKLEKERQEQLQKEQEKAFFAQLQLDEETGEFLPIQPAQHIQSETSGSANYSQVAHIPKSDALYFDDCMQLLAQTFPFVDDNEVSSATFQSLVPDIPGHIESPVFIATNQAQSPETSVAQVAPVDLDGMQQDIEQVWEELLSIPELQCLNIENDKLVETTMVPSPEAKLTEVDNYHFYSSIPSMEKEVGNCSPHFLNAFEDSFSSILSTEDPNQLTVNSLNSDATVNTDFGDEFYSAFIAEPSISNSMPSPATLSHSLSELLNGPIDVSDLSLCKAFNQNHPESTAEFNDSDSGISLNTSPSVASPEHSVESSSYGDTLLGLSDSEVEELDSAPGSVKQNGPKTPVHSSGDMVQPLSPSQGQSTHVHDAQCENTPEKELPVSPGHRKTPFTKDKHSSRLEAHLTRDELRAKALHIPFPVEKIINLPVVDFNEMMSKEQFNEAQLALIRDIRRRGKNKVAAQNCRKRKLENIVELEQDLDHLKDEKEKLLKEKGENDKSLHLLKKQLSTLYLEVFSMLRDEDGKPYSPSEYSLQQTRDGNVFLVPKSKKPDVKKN
Nuclear factor NF-kappa-B p105 subunit (Homo sapiens), sequence (P19838 whole entry, looked up): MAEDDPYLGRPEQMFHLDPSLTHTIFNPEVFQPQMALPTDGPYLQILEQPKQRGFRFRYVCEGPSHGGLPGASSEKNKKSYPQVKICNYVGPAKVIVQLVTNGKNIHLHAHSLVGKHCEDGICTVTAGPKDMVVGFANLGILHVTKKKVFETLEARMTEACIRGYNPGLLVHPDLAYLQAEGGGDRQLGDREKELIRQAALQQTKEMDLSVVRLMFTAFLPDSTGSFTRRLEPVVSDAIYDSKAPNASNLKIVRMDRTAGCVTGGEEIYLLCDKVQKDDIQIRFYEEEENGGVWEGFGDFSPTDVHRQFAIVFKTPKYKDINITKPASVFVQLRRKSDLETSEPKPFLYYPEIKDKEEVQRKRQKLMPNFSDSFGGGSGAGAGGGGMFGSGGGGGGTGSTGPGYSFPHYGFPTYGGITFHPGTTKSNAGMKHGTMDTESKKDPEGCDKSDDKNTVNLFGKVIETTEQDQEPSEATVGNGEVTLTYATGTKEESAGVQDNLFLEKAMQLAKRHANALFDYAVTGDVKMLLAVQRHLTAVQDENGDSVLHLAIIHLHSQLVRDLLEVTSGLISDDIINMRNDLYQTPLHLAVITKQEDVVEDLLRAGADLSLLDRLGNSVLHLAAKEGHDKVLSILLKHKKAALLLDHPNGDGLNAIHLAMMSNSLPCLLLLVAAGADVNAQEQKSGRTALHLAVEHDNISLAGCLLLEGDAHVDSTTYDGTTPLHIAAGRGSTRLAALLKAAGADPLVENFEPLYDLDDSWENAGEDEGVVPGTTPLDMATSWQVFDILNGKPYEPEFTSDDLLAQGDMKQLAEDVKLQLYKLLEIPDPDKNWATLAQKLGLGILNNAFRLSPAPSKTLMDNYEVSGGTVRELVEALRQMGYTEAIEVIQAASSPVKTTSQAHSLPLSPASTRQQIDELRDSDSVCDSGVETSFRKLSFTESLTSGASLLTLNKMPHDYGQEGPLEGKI

On to `N#CN=C1SCCN1Cc1ccc(Cl)nc1`, for which the outcome in [1], in test [2], in [3], in test [4], in test [5] and in [6] was inactive. Further, the result in [7], in test [8], in test [9], in test [10], in [11] and in [12] was inactive. In addition, the result in test [13], in [14], in [15], in test [16], in test [17] and in test [18] was inactive. Besides, the outcome in [19] was inactive.

Broadly, the AC50 is the midpoint of the concentration-response curve, whichever way the signal moves. In the case of `CCN(CC)C(=O)C(C)Oc1cccc2ccccc12` (stereo unspecified), the outcome in test [1], in [3], in [5], in [7], in test [12] and in test [13] was inactive. Moreover, the compound was classed as inactive in test [15], in test [16], in [17], in test [18] and in test [19]. Moreover, the AC50 in [2] is 50 µM (active); in test [4], 69.6 µM (active); in test [6], 81.1 µM (active); in [9], 76.2 µM (active); in test [10], 76.5 µM (active).

Turning to `CCCN(CC)CC1COC2(CCC(C(C)(C)C)CC2)O1` (stereo unspecified), the call in test [1], in test [2], in test [3], in test [4], in test [5] and in [6] was inactive. Moreover, the compound was called inactive in test [7], in test [9], in test [10], in test [11], in [12] and in test [13]. Moreover, the call in test [15], in [16], in test [17], in test [18] and in [19] was inactive.

In the case of `O=C1C2CC=CCC2C(=O)N1SC(Cl)(Cl)Cl` (stereo unspecified), the compound was classed as inactive in test [1], in [2], in [3], in test [6], in [8] and in [9]. In addition, the compound was called inactive in [10], in [11], in test [12], in test [13], in test [14] and in test [15]. In addition, the outcome in [16], in test [17], in test [18] and in [19] was inactive. Also, the AC50 in [4] was 49.2 µM (active); in test [5] it was 73.5 µM (active); in test [7] it was 49.2 µM (active).
